What all share (assay type): functional
In assay [1] the test system is Plasmodium falciparum. The experiment in a line: GSK_TCMDC: Inhibition of Plasmodium falciparum 3D7 in whole red blood cells, using parasite LDH activity as an index of growth. Test compounds present at 2uM.
Assay [2] concerns Plasmodium falciparum. The experiment in a line: GSK_TCMDC: Inhibition of Plasmodium falciparum Dd2 in whole red blood cells, using parasite LDH activity as an index of growth. Test compounds present at 2uM.
The test system of a further assay is HepG2. The experiment in a line: GSK_TCMDC: Percent inhibition of human HepG2 cell line. Test compounds present at 10uM.

By Inhibition is commonly meant the relative decrease from the control value, in per cent. A high value points to a response far below the control.

Regarding `CS(=O)(=O)CCNCc1cccc(-c2cc3nccc(Nc4ccc(Oc5ccccc5)cc4)c3cc2Cl)c1`, the Inhibition in the assay with Plasmodium falciparum [1] is on record as 100%; in the assay on Plasmodium falciparum [2], 82%; in the assay on HepG2 it was 2%.
For the compound `CCNc1cc(C)nc(Nc2ccccc2)n1`, the Inhibition with Plasmodium falciparum [1] was determined as 92%; in the assay on Plasmodium falciparum [2] it was 8%; in the assay with HepG2 it was 16%.
In the same order, the values of `CN1CCN(c2ccnc3ccc(NC(=O)Nc4cccc5c(-c6ccncc6)cccc45)cc23)CC1` are 100%, 100% and 7%.
With `O=C(NC1CCCCCC1)[C@@H]1CCCN1C(=O)c1ccc(O)c(-c2ccc(Cl)c(Cl)c2)c1`, the Inhibition is on record as 99% with Plasmodium falciparum [1], 98% in the assay on Plasmodium falciparum [2] and 0% in the assay on HepG2.
As to `CC1CCCCC1N(C)C1CCN(CCCNC(=O)C=Cc2ccc(Cl)cc2Cl)CC1` (stereo not drawn), the Inhibition in the assay on Plasmodium falciparum [1] is 100%; in the assay on Plasmodium falciparum [2], 59%; in the assay on HepG2 it was 53%.
In the same order, the values of `COc1cc(CNC2Cc3ccccc3C2)ccc1Oc1ccc2nc[nH]c2c1.O=C(O)C(F)(F)F` are 98%, 50% and 30%.
Taken in the same sequence, the figures for `Cc1ccc(CNC(=O)[C@H](Cc2ccccc2)Nc2cc(C)nc(NCC3CCCCC3)n2)cc1.O=C(O)C(F)(F)F` were 100%, 89% and 0%.
With `Fc1ccc2[nH]c(-c3ccc(-c4ccc(CN5CCN(CCN6CCOCC6)CC5)cc4)s3)nc2c1.O=C(O)C(F)(F)F`, the Inhibition in the assay with Plasmodium falciparum [1] was found to be 99%; in the assay on Plasmodium falciparum [2], 98%; in the assay with HepG2 it was 39%.
In the same order, the values of `COc1ccc(C#Cc2ccc(-c3c(C)[nH]c(C)c(Cl)c3=O)cc2)cc1` are 97%, 97% and 0%.
For the compound `CN(C)CCCNc1ncnc2c1[nH]c1ccc(F)cc12`, the Inhibition with Plasmodium falciparum [1] is 100%; in the assay with Plasmodium falciparum [2] it was 0%; with HepG2, 14%.
In the same order, the values of `Cc1ccc2c(=O)cc(CCc3cccc(F)c3F)n(CC(=O)N(Cc3ccc(-c4ccc(C(F)(F)F)cc4)cc3)C3CCN(C(C)C)CC3)c2n1.O=C(O)C(O)C(O)C(=O)O` are 100%, 49% and 58%.

The record behind these values is ChEMBL document CHEMBL1157539, “Thousands of chemical starting points for antimalarial lead identification” (Nature, 2010).
